Shown are actives, neighbours in structure and some others; about 2.8% of the full set was active somewhere.
Peg3 prom inh – Peg3 promoter activity inhibition; HeLa PEG-Prom luciferase reporter, luminescence, overnight; inhibition, % at 20 µM; 360,000 tested, 1.7% active; AID 588405;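 active = inhibition of at least 50% at 20 µM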
Shn3 inh set2 – reduces Shn3 3'UTR luciferase signal in osteoblasts; 360,000 tested, 0.52% active; AID 588674; inhibition, % at 12.5 µM; Clone20 osteoblast Shn3 3'UTR firefly luciferase, 24 h;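 active = mean inhibition of at least 75% with every replicate also reaching 75%; inconclusive = mean inhibition at least 75% but some replicate below; inactive = mean inhibition below 75%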;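 note: 0% = median of neutral control wells and 100% = pilot-screen positive control compound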
PAX8 inh HTS – lowers PAX8-driven luciferase in RMG-I cells; RMG-I TPO-luciferase reporter, SteadyGlo, 24 h; inhibition, % at 12.6 µM; 360,000 tested, 1.2% active; AID 652154;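 active = mean replicate inhibition at least 60% with every replicate also reaching 60%; inconclusive = only one of the two criteria is met; inactive = mean below 60% and not all replicates reaching 60%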;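 note: luciferase light reporting Pax8 driven TPO promoter activity; plate controls were median of neutral control wells for no effect and mitoxantrone controls for full effect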
HIF-2a inh – blocks HIF-2a reporter activity; inhibition, % at 18.8 µM; 360,000 tested, 0.72% active; 786-0 RCC cells HIF-2a reporter, luciferase luminescence, overnight;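 active = inhibition of the luminescence signal of 40% or more relative to plate controls, in a single-dose primary screen at 18.75 µM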
TRPM1 prom inh – reduces MITF-dependent TRPM1 promoter luciferase signal. SK-MEL-5 TRPM1 promoter luciferase, 24 h. inhibition, % at 12.5 µM. 330,000 tested, 0.83% active. AID 488899;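 active = mean inhibition across replicates of 60% or more, whatever share of single replicates reaches that level; inconclusive = some that reach 60%, reason not given; inactive = mean inhibition across replicates below 60%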
EBV LMP1 NFkB – inhibitors of Epstein-Barr LMP1-induced NF-kappaB reporter; 350,000 tested, 0.69% active; LMP1-induced NF-kappaB luciferase reporter cells, luminescence; AID 504558; inhibition, % at 12.5 µM; in the data active = inhibition above about 41%; inconclusive = no clear call, values can overlap the other calls;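 note: 0% = neutral control wells and 100% = reference inhibitor control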
* hit, by the source's call; ? = inconclusive; / = no result shown.

SMILES	Peg3 prom inh	Shn3 inh set2	PAX8 inh HTS	HIF-2a inh	TRPM1 prom inh	EBV LMP1 NFkB
O=C(NCc1ccc2c(c1)OCO2)c1ccc(Cl)nc1	7	8	23	0	-15	0
C[C@@H]1CCCCO[C@@H](CN(C)Cc2ccc(C(F)(F)F)cc2)[C@H](C)CN([C@@H](C)CO)C(=O)c2cc(NC(=O)Nc3ccc(F)cc3)ccc2O1	/	/	86*	/	/	/
CN1C(=O)c2cc(NC(=O)c3cccc(Cl)c3)ccc2OC[C@@H]2O[C@H](CC(=O)NC3CCCCC3)CC[C@H]21	/	/	59	/	/	/
Cc1n[nH]c(=S)n1/N=C/c1c(O)ccc2ccccc12	57*	4	6	14	18	1
COc1ccc(CNC(=O)Nc2nc(C(N)Cc3ccc(Cl)cc3)cs2)cc1 (centres undefined)	96*	16	7	-6	/	/
COC(=O)C[C@@H]1C[C@H]2c3cc(NS(=O)(=O)c4ccc(OC)cc4)ccc3O[C@H]2[C@@H](CO)O1	/	/	4	/	/	/
C[C@H]1CN([C@@H](C)CO)S(=O)(=O)c2ccc(C#Cc3ccc(F)cc3)cc2O[C@@H]1CN(C)C(=O)NC1CCCCC1	/	/	91*	/	/	/
N#Cc1ccc(/C=C/C(=O)c2cccnc2)cc1	70*	62	1	14	20	6
Cc1cccc(C(=O)OCC(=O)N2CCN(C(=O)c3ccco3)CC2)c1O	-4	-13	10	2	-7	-1
CCOC(=O)c1c(C2CC2)csc1NC(=O)COC(=O)c1cnc(Cl)c(Cl)c1	102*	-17	11	-4	9	2
O=C(C[C@@H]1CC[C@@H]2[C@H](COC[C@H](O)CN2C(=O)Nc2ccc(F)cc2)O1)NCCc1ccccc1	/	/	-5	/	/	/
Cc1ccc(S(=O)(=O)N[C@@H]2CC[C@H](CC(=O)O)O[C@@H]2CO)cc1	/	/	-12	/	/	/
COc1ccc(NC(=O)Nc2ccc3c(c2)C(=O)N([C@@H](C)CO)C[C@@H](C)[C@@H](CN(C)Cc2ccc(C(F)(F)F)cc2)O3)cc1	/	/	105*	/	/	/
COc1cc(/C=N/N(c2ccccc2)c2ccccc2)ccc1O	-28	-27	12	-26	1	-7
C/C=C/c1ccc([C@@H]2[C@H](CO)N(C(C)=O)C23CN(C(=O)c2ccncc2)C3)cc1	/	/	2	/	/	/
CCN(CC)c1ccc(/C=N/NC(=O)c2cccc(S(=O)(=O)Nc3ccccc3OC)c2)cc1	6	4	-21	9	-20	-12
O=C(N[C@@H]1C=C[C@@H](CC(=O)N2CCOCC2)O[C@@H]1CO)c1cccc(F)c1	/	/	5	/	/	/
CC(C)NC(=O)N(C)C[C@H]1Oc2ccc(NS(=O)(=O)c3ccc(Cl)cc3)cc2CC(=O)N([C@H](C)CO)C[C@H]1C	/	/	-8	/	/	/
CCOC(=O)c1cc([N+](=O)[O-])sc1NC(=O)c1ccc(S(=O)(=O)N2CC3(C)CC2CC(C)(C)C3)cc1 (centres undefined)	46	21	27	1	76*	46*
Cc1cc(N2CCN(C)CC2)ccc1NC(=O)c1ccc(-c2ccc(Cl)cc2)o1	90*	31	13	41*	-2	-1
C[C@@H](NC(=O)C[C@@H]1C[C@@H]2c3cc(NC(=O)c4cccnc4)ccc3O[C@@H]2[C@@H](CO)O1)c1ccccc1	/	/	-13	/	/	/
CCN1CCN(Cc2ccc(NC(=O)c3cc(NC(=O)c4cncc(-c5cccs5)c4)cc(OC)c3)cc2C(F)(F)F)CC1	31	98*	51	-21	/	-7
CN(C)S(=O)(=O)c1ccc(Cl)c(C(=O)NCCNC(=O)c2cc(S(=O)(=O)N(C)C)ccc2Cl)c1	9	10	-1	8	7	71*
O=C(NCC[C@@H]1CC[C@H](NS(=O)(=O)c2ccc(Oc3ccccc3)cc2)[C@H](CO)O1)C1CC1	/	/	4	/	/	/
Cc1cccc(CNc2ncnc3ccc(-c4ccc5c(c4)OCCO5)cc23)c1	21	8	80*	16	31	-15
SMILES	Peg3 prom inh	Shn3 inh set2	PAX8 inh HTS	HIF-2a inh	TRPM1 prom inh	EBV LMP1 NFkB
O=C(Nc1cc(S(=O)(=O)N2CCCCC2)ccc1Cl)c1ccccc1NS(=O)(=O)c1ccc(F)cc1	53*	71	93*	12	15	28
CN(C)c1ccc(CN2CCC(C(=O)NC(c3ccc(F)cc3)c3ccc4ccccc4n3)CC2)cc1 (centres undefined)	31	-8	21	-49	/	/
C[C@@H]1CN([C@@H](C)CO)C(=O)c2cc(NC(=O)Nc3ccccc3)ccc2O[C@@H](C)CCCCO[C@@H]1CN(C)CC1CCCCC1	/	/	35	/	/	/
O=C(NCCCn1ccnc1)C(=O)NCC1OCCN1S(=O)(=O)c1ccccc1 (centres undefined)	6	-9	9	22	1	5
Cc1cc(-c2n[nH]c(=S)n2/N=C/c2ccccc2[N+](=O)[O-])n[nH]1	51*	-8	-5	9	9	9
C[C@H]1CN([C@@H](C)CO)C(=O)c2cc(NC(=O)Nc3ccc(F)cc3)ccc2O[C@@H]1CN(C)Cc1ccc(C(F)(F)F)cc1	/	/	-19	/	/	/
CC(C)CC(N)c1csc(Nc2cc(Oc3ccccc3)ncn2)n1 (centres undefined)	63*	-5	13	5	/	/
Cc1ccc(-n2c(O)c(C=Nc3ccc4c(c3)OCO4)c3ccccc3c2=O)cc1C	27	42	/	-17	4	2
CC1=C/C(=N\OS(=O)(=O)c2ccccc2)C(C(C)C)=CC1=O	96*	68	/	29	10	6
CC(C)c1ccc(/C=C/C(=O)NC(=S)Nc2ccc(CN3CCOCC3)cc2)cc1	-45	45	5	-38	9	11
N/C(=N\OC(=O)c1ccc2ccccc2c1)c1ccccn1	111*	66	75*	26	36	56*
CC(=O)N1CCN(c2ccc(NC(=O)c3ccc4c(c3)OCO4)cc2)CC1	-53	18	-12	19	7	-3
CN1C[C@@H]2[C@H](c3ccccc31)[C@H](CO)N2Cc1ccccc1Cl	/	/	109*	/	/	/
COC(=O)C1=C(C)N(Cc2ccc(C)cc2)C(=O)/C1=C\c1cc(OC)c(OC)c(OC)c1	-17	-11	-2	51*	10	1
Cc1ccc(C(=O)Cn2c(NCCO)nc3ccccc32)cc1	9	-13	/	19	5	6
CN(C)c1ncnc2c1C(c1ccccc1)C(C)(C)O2 (centres undefined)	7	96*	-3	11	0	8
Cc1ccc(OCC(=O)Nc2ccc(O)c(-c3nc4ccccc4o3)c2)cc1	52*	34	/	5	42	3
CCC1CCCCN1S(=O)(=O)c1ccc(NC(=O)C2CCN(C(=O)c3ccco3)CC2)cc1 (centres undefined)	31	4	64*	27	25	0
C[C@H](CO)N1C[C@H](C)[C@@H](CN(C)C(=O)Nc2ccc(C(F)(F)F)cc2)OCCCC[C@H](C)Oc2ccc(NS(=O)(=O)c3cccs3)cc2C1=O	/	/	65*	/	/	/
C[C@@H]1CCCCO[C@@H](CN(C)CC2CCCCC2)[C@@H](C)CN([C@H](C)CO)C(=O)c2cc(NC(=O)Nc3ccccc3)ccc2O1	/	/	-2	/	/	/
O=C(NC(=S)NNC(=O)c1cnccn1)c1ccc(F)cc1	23	66	-4	3	-2	16

High-throughput results from PubChem BioAssay.
